# Results filed as inconclusive are left out. Active and inactive are the calls of the source. Calls come from the whole dose curve; as a rule, active = well fitted cell-killing curve with a large enough effect; inconclusive = small, poorly fitted or top-dose-only effect, or effect the other way; inactive = flat fitted curve, though single readings scatter.
# Tested on: Hek293T
# Test: Primary qHTS to identify gynecologic anti-cancer compounds using libraries of approved drugs and bioactive compounds (AID 1345084); note: nearly all actives have a fitted effect of over 55% in size
# Details: Gynecologic cancer cell panel viability, ATPlite luminescence, 48 h, control line for the selectivity index; series mostly up to 57.5 µM; activity change, negative = cytotoxicity: at the top concentration
# Outline: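 ATP-based viability (ATPlite), 1,000 cells/well, 16 h pre-incubation, 48 h compound at 37 C, 5% CO2, 15 min RT before read.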
# % is set by controls: 0 for no effect and ±100 for the full control effect; potency is the fitted concentration of half-maximal effect.
Compound,"activity change, negative = cytotoxicity",Potency
O=[N+]([O-])c1cn2c(n1)OCC(OCc1ccc(OC(F)(F)F)cc1)C2 (centres undefined),0.0241% (inactive),
C=C1CCC2C(C)(C)CCC[C@]2(C)[C@H]1C/C=C(\CO)C(=O)C(=O)O (some centres undefined),-1.57% [at 38.5 µM] (inactive),
C=CC[C@]12C[C@@H](OC)C(=O)C(OC)=C1O[C@@H](c1cc(OC)c3c(c1)OCO3)[C@@H]2C,22.3% [at 25.3 µM] (inactive),
COCC1OC(OC(C)(C)C2CCC3(C)C=C(C4CCC5C4(C)CC(O)C4OC(C(C)(C)OC6OC(CO)C(O)C(O)C6NC(C)=O)CCC45C)CCC3O2)C(NC(C)=O)C(O)C1O (centres undefined),-4.4% [at 11.6 µM] (inactive),
CCCCc1nc2cc(/C=C/C(=O)NO)ccc2n1CCN(CC)CC,,3.16 µM (active)
CN1CCc2nc(C(=O)N[C@@H]3C[C@@H](C(=O)N(C)C)CC[C@@H]3NC(=O)C(=O)Nc3ccc(Cl)cn3)sc2C1,2.83% (inactive),
C[C@@]1(O)[C@H](O)[C@@H](CO)O[C@H]1n1ccc(N)nc1=O,-1.81% (inactive),
COc1ccc(-c2nc(-c3ccc(-c4cccc(Cl)c4)o3)[nH]c2-c2ccc(OC)cc2)cc1,19.6% (inactive),
CCOCCn1nc(CC)c2nc(N3CCC(C(=O)O)CC3)nc(Nc3cc(C)ccn3)c21,-1.34% (inactive),
C=CCC1=C[C@]2(OC)[C@H](C)[C@@H](c3ccc(O)c(OC)c3)O[C@]2(OC)CC1=O,2.42% [at 38.5 µM] (inactive),
Cc1ccc(Cc2c(C)nc3nc(SCC(=O)NCCN4CCNCC4)nn3c2C)cc1,-0.842% (inactive),
CC1CC[C@]2(C(=O)O)CC[C@]3(C(=O)O)C(=CCC4[C@@]5(C)CC[C@H](OC6OC(C)C(O)C(OC7OC(CO)C(O)C(O)C7O)C6O)C(C)(C)C5CC[C@]43C)C2C1C (some centres undefined),7.41% [at 25.3 µM] (inactive),
C=C1CC[C@@H]2[C@@](C)(CO[C@@H]3O[C@H](CO)C(O)[C@H](O)C3O)[C@H](O)CC[C@@]2(C)[C@@H]1CC/C(C)=C/CO (some centres undefined),2% [at 11.6 µM] (inactive),
O=C(Nc1ccc(-c2ccncc2)cc1)N[C@H](CO)c1ccccc1,1.38% (inactive),
